AC50 and outcome data for six molecules are collected here from PubChem BioAssay (EPA / NIEHS).

The source made the active and inactive calls. The calls were made as follows: active = hit-call score of the fitted dose curve at least 0.9, where 1 is the maximum; inactive = score below 0.9.

The nature of test [1]: APR_HepG2_CellCycleArrest_24hr: Apredica 24-hour HepG2 Assay for Cell Cycle Arrest (AID 2282905).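 Also: cell cycle arrest scored as ratio of 2N to 4N nuclear DNA content.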 The conditions noted are these: imaging, actives raise or lower the signal. Put shortly: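 Cell cycle arrest is scored from nuclear DNA content measured by high-content imaging of Hoechst 33342-stained HepG2 cells following 24-hour treatment at ten concentrations up to 200 uM, with DMSO as baseline.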

Test [2] can be described thus: APR_HepG2_NuclearSize_24hr: Apredica 24-hour HepG2 Assay for Nuclear Size (AID 2282907). The conditions noted are these: high-content imaging, actives raise or lower the signal. The method, boiled down: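 Compounds in DMSO (final 0.5%) were added to human HepG2 hepatoma cells at ten concentrations up to 200 uM for 24 hr. Fixed nuclei were stained with Hoechst 33342, and nuclear diameter was quantified from automated images.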

A short description of test [3]: APR_HepG2_CellLoss_24hr: Apredica 24-hour HepG2 Assay for Cell Loss (AID 2282908).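 As to AC50: fit in both directions so a hit may be cell loss or gain.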 The conditions noted are these: high-content imaging. Put shortly:
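Cell number is quantified by fluorescence imaging of Hoechst 33342-stained nuclei following dosing at 0.39–200 uM in 0.5% DMSO. Curves are fitted in both directions from the DMSO baseline.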

A short description of test [4]: APR_HepG2_MicrotubuleCSK_24hr: Apredica 24-hour HepG2 Assay for Microtubule CSK Stabilty (AID 2282909). The conditions noted are these: HepG2 microtubule cytoskeleton imaging, actives raise or lower the signal. Put shortly: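 Steps: dose HepG2 for 24 h (0.39–200 uM, 0.5% DMSO); fix 30 min in 3.7% formaldehyde at room temperature; permeabilize; stain alpha-tubulin 60 min; image microtubule cytoskeleton at 20x. Signal change fitted in both directions relative to DMSO.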

A short description of test [5]: APR_HepG2_MitoticArrest_24hr: Apredica 24-hour HepG2 Assay for Mitotic Arrest (AID 2282910). The conditions noted are these: high-content imaging, actives raise or lower the signal. The method, boiled down: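 Compounds are dosed onto HepG2 cells across ten concentrations up to 200 uM for 24 hr. Cells are then fixed in 3.7% formaldehyde, permeabilised, and labelled for phospho-histone H3 and nuclei; images are scored by cell cycle analysis and fitted bidirectionally relative to DMSO.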

Test [6] is described as follows: APR_HepG2_MitoMembPot_24hr: Apredica 24-hour HepG2 Assay for Mitochondrial Membrane Potential (AID 2282911). The conditions noted are these: imaging, actives raise or lower the signal. Put shortly:
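Human hepatoma HepG2 cultures received ten compound concentrations up to 200 uM for 24 hr. Membrane-potential dye signal, captured by automated fluorescence microscopy, was scored for gain or loss against DMSO controls.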

Test [7] in a line: APR_HepG2_MitoMass_24hr: Apredica 24-hour HepG2 Assay for Mitochondrial Mass (AID 2282912). The conditions noted are these: high-content imaging, actives raise or lower the signal. Put shortly:
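The liver line HepG2 was dosed in duplicate across a 0.39–200 uM series, with final DMSO held at 0.5% v/v, and harvested at 24 hr. High-content imaging measured mitochondrial dye staining.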

Test [8] in a line: APR_HepG2_p53Act_24hr: Apredica 24-hour HepG2 Assay for p53 Activation (AID 2282913).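 Also: p53 protein immunofluorescence averaged per cell in HepG2 with Hoechst nuclei.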 The conditions noted are these: high-content imaging, actives raise or lower the signal. Put shortly:
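Automated fluorescence imaging quantifies p53 immunostaining in HepG2 cells after a 24 hr exposure (0.39–200 uM, duplicate, 0.5% DMSO). Nuclei are located by Hoechst 33342 staining.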

The nature of test [9]: APR_HepG2_CellCycleArrest_72hr: Apredica 72-hour HepG2 Assay for Cell Cycle Arrest (AID 2282914). The conditions noted are these: high-content imaging, actives raise or lower the signal. The method, boiled down: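 Cell cycle arrest in HepG2 was scored from nuclear DNA content after 72 hr compound treatment (0.39–200 uM). Activity, either gain or loss, was fitted against the DMSO baseline.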

Test [10] can be described thus: APR_HepG2_CellLoss_72hr: Apredica 72-hour HepG2 Assay for Cell Loss (AID 2282915). The conditions noted are these: high-content imaging. Put shortly:
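Cell number comes from Hoechst 33342-labelled nuclei, imaged at 20x after 3.7% formaldehyde fixation. Dosing was 0.39–200 uM, ten concentrations in duplicate, 0.5% DMSO final, for 72 h. Bidirectional fit relative to DMSO baseline.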

A short description of test [11]: APR_HepG2_P-H2AX_72hr: Apredica 72-hour HepG2 Assay for H2AX Phosphorylation (AID 2282916).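 Also: phospho-histone H2A.x immunostain intensity per cell marking DNA damage.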 The conditions noted are these: imaging, actives raise or lower the signal. Put shortly:
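Following 72 hr treatment with 0.39–200 uM compound, HepG2 cells were formaldehyde-fixed, permeabilized and stained for phospho-H2A.x; signal was measured by high-content imaging and fitted bidirectionally against DMSO controls.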

Test [12] is described as follows: APR_HepG2_MitoMembPot_72hr: Apredica 72-hour HepG2 Assay for Mitochondrial Membrane Potential (AID 2282917). The conditions noted are these: imaging, actives raise or lower the signal. Put shortly: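 Membrane potential read by MitoTracker Red CMXRos (250 nM, 30 min, pre-fixation) fluorescence imaging of HepG2 after 72 hr exposure. Ten concentrations, 0.39–200 uM, duplicate wells, 0.5% DMSO; fitted in both directions against DMSO baseline.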

A short description of test [13]: APR_HepG2_MitoticArrest_72hr: Apredica 72-hour HepG2 Assay for Mitotic Arrest (AID 2282918). The conditions noted are these: high-content imaging, actives raise or lower the signal. The method, boiled down: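 Mitotic arrest in HepG2 is scored from phospho-histone H3 staining after 72 hr dosing across 0.39–200 uM, with DMSO at 0.5% v/v. Nuclei are identified by Hoechst 33342 and fluorescence intensity is quantified per cell.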

The nature of test [14]: APR_HepG2_MicrotubuleCSK_72hr: Apredica 72-hour HepG2 Assay for Microtubule CSK Stabilty (AID 2282919). The conditions noted are these: HepG2 microtubule cytoskeleton, high-content imaging, actives raise or lower the signal. The method, boiled down:
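Read-out is tubulin fluorescence intensity from high-content imaging of HepG2 cells, with nuclei identified by Hoechst 33342. Treatment lasts 72 h at 0.39–200 uM, and curves are fitted bidirectionally against the DMSO negative control.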

Test [15] can be described thus: APR_HepG2_P-H2AX_24hr: Apredica 24-hour HepG2 Assay for H2AX Phosphorylation (AID 2282920). The conditions noted are these: high-content imaging, actives raise or lower the signal. Put shortly:
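Signal comes from a FITC-labeled secondary detecting phospho-histone H2A.x in fixed HepG2 cells, quantified by automated imaging at 20x. Dosing ran 24 hr across 0.39–200 uM with 0.5% v/v DMSO.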

The nature of test [16]: APR_HepG2_StressKinase_72hr: Apredica 72-hour HepG2 Assay for Stress Kinase (AID 2282921). The conditions noted are these: HepG2 stress kinase (phospho-c-Jun) imaging, actives raise or lower the signal. The method, boiled down: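 Fluorescence intensity of Cy3-tagged anti-phospho-c-Jun antibody, quantified per cell from Hoechst-defined nuclei across six images per well, served as the read-out following 72 h exposure (0.39–200 uM, 0.5% v/v DMSO).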

Test [17] can be described thus: APR_HepG2_StressKinase_24hr: Apredica 24-hour HepG2 Assay for Stress Kinase (AID 2282922). The conditions noted are these: HepG2 stress kinase (phospho-c-Jun) imaging, actives raise or lower the signal. Put shortly:
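HepG2, 24 hr dosing, 0.39–200 uM in duplicate, 0.5% DMSO; formaldehyde fix (3.7%), 0.5% Triton X-100; anti-phospho-c-Jun + Cy3 secondary, Hoechst counterstain; ArrayScan imaging; bidirectional curve fit vs DMSO baseline.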

Test [18] is described as follows: APR_HepG2_p53Act_72hr: Apredica 72-hour HepG2 Assay for p53 Activation (AID 2282923).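 Also: average cellular p53 protein immunofluorescence intensity in HepG2 cells.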 The conditions noted are these: high-content imaging, actives raise or lower the signal. Put shortly: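 HepG2 monolayers receive test compounds in duplicate at ten concentrations (0.39 through 200 uM) for 72 hr. They are then formaldehyde-fixed, antibody-labelled for p53, Hoechst-stained and imaged, with activity fitted bidirectionally versus DMSO.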

Test [19] can be described thus: APR_HepG2_MitoMass_72hr: Apredica 72-hour HepG2 Assay for Mitochondrial Mass (AID 2282924).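 Also: MitoTracker Red CMXRos stain intensity per cell imaged as mitochondrial mass.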 The conditions noted are these: high-content imaging, actives raise or lower the signal. Put shortly:
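HepG2, 72 hr cmpd, 10 conc 0.39–200 uM in dup, DMSO 0.5% v/v. MitoTracker Red CMXRos 250 nM 30 min pre-fix; formaldehyde 3.7% fix 30 min RT. HCS imaging, gain/loss fit vs DMSO.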

Test [20] in a line: APR_HepG2_NuclearSize_72hr: Apredica 72-hour HepG2 Assay for Nuclear Size (AID 2282925). The conditions noted are these: high-content imaging, actives raise or lower the signal. Put shortly: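 HepG2; cpd 0.39–200 uM, 10 conc, duplicate; 72 h; DMSO 0.5% v/v; fix 3.7% formaldehyde 30 min RT; Triton permeabilization; Hoechst 2 ug/mL; HCS imaging 20x; nuclear diameter; gain/loss fit vs DMSO.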

With `CN1C(=O)N(c2ccccc2Br)Cc2cnc(Nc3ccc4c(c3)OCC(CO)O4)nc21` (stereo not drawn), the AC50 in test [1] was 8.95 µM (active); in test [3], 3.7 µM (active); in [5], 2.93 µM (active); in test [6], 105 µM (active); in test [8], 4 µM (active); in test [9], 5.09 µM (active). The AC50 in test [10] was 6.32 µM (active); in [11], 3.96 µM (active); in test [13] it was 2.57 µM (active); in test [15], 5.05 µM (active); in [18] it was 4.04 µM (active); in test [19] it was 19.8 µM (active). The outcome in test [2], in test [4], in [7], in test [12], in test [14] and in [16] was inactive. Further, the result in [17] and in test [20] was inactive.

Regarding `OC12N=C(c3ccccc3)SC1Cc1cc(Cl)ccc12` (stereo not drawn), the molecule was called inactive in test [1], in test [2], in test [3], in [4], in test [5] and in test [6]. In addition, the call in [7], in [8], in [9], in test [14], in test [15] and in [16] was inactive. Moreover, the outcome in test [17], in test [18], in test [19] and in test [20] was inactive. Further, the AC50 in test [10] is 67.5 µM (active); in test [11], 52.1 µM (active); in test [12], 0.548 µM (active); in test [13], 46.8 µM (active).

`O=c1[nH]sc2ccccc12`: the molecule was classed as inactive in test [1], in [2], in test [6], in test [14], in [17] and in test [20]. Moreover, the concentration at half-maximal activity (AC50) in test [3] is 29 µM (active); in [4] it was 38.2 µM (active); in test [5], 13.5 µM (active); in test [7], 15.7 µM (active); in test [8], 29.3 µM (active); in [9], 21.4 µM (active). Also, the AC50 is 18.1 µM (active) in test [10]; 46.1 µM (active) in [11]; 107 µM (active) in test [12]; 9.46 µM (active) in [13]; 5.7 µM (active) in [15]; 50.4 µM (active) in test [16]. For the same molecule, the AC50 is 48.5 µM (active) in test [18] and 13.6 µM (active) in test [19].

For the molecule `CCCCCCCCCCCO`, the call in test [1], in [2], in test [4], in [7], in test [9] and in test [11] was inactive. Besides, the outcome in test [12], in [14], in [16], in [17], in test [18] and in test [19] was inactive. The call in [20] was inactive. The AC50 was 103 µM (active) in [3]; 104 µM (active) in test [5]; 110 µM (active) in test [6]; 107 µM (active) in test [8]; 107 µM (active) in [10]; 105 µM (active) in test [13]. In addition, the AC50 in test [15] was 100 µM (active).

Turning to `NCc1cccc(C2CCN(C(=O)c3ccc(C#Cc4ccccc4F)o3)CC2)c1`, the call in test [1], in [2], in test [7], in test [9], in test [14] and in [17] was inactive. In addition, the outcome in test [19] was inactive. Further, the AC50 in [3] was 17.7 µM (active); in test [4], 61.3 µM (active); in test [5] it was 18.6 µM (active); in [6] it was 18.4 µM (active); in [8], 16.4 µM (active); in [10], 15.5 µM (active). Further, the AC50 is 17.7 µM (active) in test [11]; 98.3 µM (active) in [12]; 17.2 µM (active) in test [13]; 18.6 µM (active) in [15]; 11.4 µM (active) in test [18]; 107 µM (active) in test [20].

`O=c1ccc2ccccc2o1`: the outcome in test [1], in test [2], in test [3], in test [4], in [5] and in [6] was inactive. For the same molecule, the molecule was classed as inactive in test [7], in [8], in [9], in test [10], in test [11] and in test [13]. The outcome in [14], in test [15], in test [17], in test [18], in test [19] and in test [20] was inactive. Moreover, in test [12], the AC50 is 100 µM (active).
